Source: PubChem (National Center for Advancing Translational Sciences (NCATS))
IL1B secr inh = blocks inflammasome-driven IL-1 beta release; THP-1 LPS/ATP IL-1B secretion, AlphaLISA, 16 h; active compounds read low; activity change, % at 57.5 µM; actives 4.7% (n = 360,000); in the data active = activity change below about -50%; inconclusive = mostly about -30% to -49%
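THP-1 cells pretreated 1 hr with compounds (up to 57.5 uM final), then stimulated with LPS (250 ng/mL final) plus ATP (1.25 mM final); secreted IL-1B measured by AlphaLISA after 16 hr, decreased signal indicating inhibition.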
HT1080 IDH1KD tx = toxicity to HT-1080 IDH1 knockdown cells (counter line) | AID 686971 | Potency, µM (highest dose often 46.1 µM), without a hit: at the top dose activity, negative = toxicity, actives largely listed as cytotoxic | HT-1080 IDH1 knockdown viability, ATP luminescence, 48 h | actives 2% (n = 360,000);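 note: potency is the fitted concentration of half-maximal effect; 0% = DMSO wells and -100% = cell-free medium wells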
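Assay cells: HT-1080 with IDH1 knockdown, 750 per well, RPMI/5% FBS. Exposure: 48 h at 37 °C following 2 h pre-incubation. Read: CellTiter-Glo luminescence; fitted concentration-response, curve class assigned.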
DT40 TDP1 CPT = growth inhibition of DT40 Tdp1-/-;hTDP1 cells with camptothecin (screen for TDP1 inhibitors); chicken DT40 Tdp1-/-;hTDP1 cells + 20 nM CPT, ATP luminescence, 48 h; Potency, µM (titrated, usually from 46.2 µM), for the others: top-dose activity change, negative = growth inhibition, most hits filed as inhibitors; actives 12% (n = 420,000); note: potency is the fitted concentration of half-maximal effect; nearly all actives have a fitted effect of over 55% in size
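Chicken DT40 Tdp1-/- cells complemented with human TDP1, 400 cells/well, exposed to compounds plus 20 nM camptothecin for at least 48 h at 37 C; viability read as ATP content by CellTiter-Glo luminescence.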
TDP1 cell noCPT = qHTS for Inhibitors of human tyrosyl-DNA phosphodiesterase 1 (TDP1): qHTS in cells in absence of CPT | DT40 Tdp1-/- hTDP1 cells, no CPT, ATP luminescence, 48 h | Potency, µM (highest dose often 46.2 µM), for inactives: top-dose activity change, negative = growth inhibition, most hits filed as inhibitors | actives 15% (n = 420,000); note: potency is the fitted concentration of half-maximal effect; nearly all actives have a fitted effect of over 55% in size
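Growth of hTDP1-complemented DT40 Tdp1-knockout cells is measured by ATP luminescence after at least 48 hr compound exposure at 37 °C, with DMSO substituting for the 20 nM CPT used in the parallel screen.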
HT1080NT lethal = kills 2HG-producing HT-1080-NT fibrosarcoma cells | HT-1080-NT fibrosarcoma viability, CellTiter-Glo ATP luminescence, 48 h | Potency, µM (titrated, usually from 46.1 µM), for inactives: at the highest dose activity, negative = less viability, usual class: cytotoxic | actives 1.6% (n = 360,000);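 note: NT is the 2HG producing partner of a matched IDH1 knockdown line; potency is the fitted concentration of half-maximal effect; 0% = DMSO-treated cells and -100% = media-only wells without cells; nearly all actives have a fitted effect of over 55% in size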
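Fibrosarcoma NT cells, 750 per well in 5% FBS RPMI, were exposed to compound for 48 hours. Viability: CellTiter-Glo luminescence.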
* hit, by the source's call; ! = not confirmed by another sample. In the library only some 19% were active in any assay of this set; here they are far more common. Unless noted, calls come from the whole dose curve; as a rule, active = well fitted curve in the direction sought with a large enough effect; inconclusive = small, poorly fitted or top-dose-only effect, or another doubt; inactive = no such curve, though single readings can be large; an effect the other way counts as inactive or inconclusive. Unless noted, % is set by controls: 0 for no effect and ±100 for the full control effect.

What do the screens show for `O=c1c2c3c(sc2n2cnnc2n1Cc1ccccc1)CN(Cc1ccccc1)CC3`?
IL1B secr inh: -17.4; HT1080 IDH1KD tx: -4.4%; DT40 TDP1 CPT: 16.4µM*; TDP1 cell noCPT: 14.6µM*; HT1080NT lethal: -7.5%

What do the screens show for `CCOC(=O)C1=CCC(c2ccc(C#N)cc2)N(S(=O)(=O)c2ccc(C)cc2)C1` (centres undefined)?
IL1B secr inh: 22.1; HT1080 IDH1KD tx: inconclusive; DT40 TDP1 CPT: 18.4µM*; TDP1 cell noCPT: 16.4µM*; HT1080NT lethal: -26.4%

Results for Cc1cc2nc(CCN(C(=S)NCC(C)C)C3CCCC3)[nH]c2cc1C ?
IL1B secr inh: -65.8*; HT1080 IDH1KD tx: inconclusive; DT40 TDP1 CPT: inconclusive; TDP1 cell noCPT: 23.1µM*; HT1080NT lethal: inconclusive

How did CCOc1ccc2nc(N3CCCC(C(=O)NCCCN4CC(C)CC(C)C4)C3)sc2c1 (centres undefined) do in these assays?
IL1B secr inh: -53.5*; HT1080 IDH1KD tx: inconclusive; DT40 TDP1 CPT: 18.4µM*; TDP1 cell noCPT: 18.4µM*; HT1080NT lethal: 16.4µM*

What do the screens show for `CC(C)c1cc(C(=O)N/N=C/c2c[nH]c3ccccc23)n[nH]1`?
IL1B secr inh: -5.1; HT1080 IDH1KD tx: -1.2%; DT40 TDP1 CPT: inconclusive; TDP1 cell noCPT: inconclusive; HT1080NT lethal: 0.0%

How did COc1cc(C(=O)Nc2ccncc2)cc(OC)c1OC do in these assays?
IL1B secr inh: 20.7; HT1080 IDH1KD tx: -4.8%; DT40 TDP1 CPT: -26.0%; TDP1 cell noCPT: inconclusive; HT1080NT lethal: -13.5%

How did NS(=O)(=O)c1ccc(CCNCc2cc(Cl)ccc2OCc2ccccc2)cc1 do in these assays?
IL1B secr inh: -99.9*; HT1080 IDH1KD tx: inconclusive; DT40 TDP1 CPT: inconclusive; TDP1 cell noCPT: inconclusive; HT1080NT lethal: inconclusive

Results for CN(C)c1ccc(C(CNC(=O)c2ccco2)N2CCCC2)cc1 (centres undefined) ?
IL1B secr inh: -8.5; HT1080 IDH1KD tx: 7.8%; DT40 TDP1 CPT: 2.1%; TDP1 cell noCPT: 15.3%; HT1080NT lethal: 6.8%

Results for CC(=O)c1ccccc1OCc1ccc(S(=O)(=O)Cc2ccccc2)cc1 ?
IL1B secr inh: -60.2*; HT1080 IDH1KD tx: -0.1%; DT40 TDP1 CPT: 25.9µM*; TDP1 cell noCPT: 20.6µM*; HT1080NT lethal: -12.0%

How did CCOC(=O)N1CCN(C(=O)COC(=O)C2CCN(S(=O)(=O)c3c(Cl)cccc3Cl)CC2)CC1 do in these assays?
IL1B secr inh: 8.8; HT1080 IDH1KD tx: 0.2%; DT40 TDP1 CPT: -1.7%; TDP1 cell noCPT: -0.7%; HT1080NT lethal: 1.9%

What do the screens show for `CC(C)OC(=O)c1ccc2ccc(-c3ccccc3)nc2c1`?
IL1B secr inh: 57.3; HT1080 IDH1KD tx: -16.3%; DT40 TDP1 CPT: inconclusive; TDP1 cell noCPT: 16.4µM*; HT1080NT lethal: -8.3%

What do the screens show for `O=C(c1ccc2c(c1)N(Cc1ccccc1)C(=O)c1ccccc1S2(=O)=O)N1CCN(c2ccccn2)CC1`?
DT40 TDP1 CPT: inconclusive; TDP1 cell noCPT: 20.6µM*

Results for CCc1ccccc1NC(=O)Cn1nc(CC)n2c(cc3sccc32)c1=O ?
DT40 TDP1 CPT: -20.8%; TDP1 cell noCPT: inconclusive

How did CCOc1cc(/C=N\NC(=O)Cn2nnc3ccccc32)ccc1O do in these assays?
IL1B secr inh: 23.1; HT1080 IDH1KD tx: 3.1%; DT40 TDP1 CPT: 12.0%; TDP1 cell noCPT: -1.1%; HT1080NT lethal: 7.8%

Results for Cc1cc(C)c2c(=O)cc(C(=O)NCc3ccc(S(N)(=O)=O)cc3)oc2c1 ?
DT40 TDP1 CPT: 8.2%; TDP1 cell noCPT: inconclusive

How did O=C(COc1ccccc1)NCC(c1cccs1)S(=O)(=O)c1ccc(Cl)cc1 (centres undefined) do in these assays?
DT40 TDP1 CPT: inconclusive; TDP1 cell noCPT: 23.1µM*

How did O=C1c2ccccc2N2C(=O)c3ccccc3[C@H]2N1c1ccccc1 do in these assays?
IL1B secr inh: -14.4; HT1080 IDH1KD tx: -11.9%; DT40 TDP1 CPT: 16.4µM*; TDP1 cell noCPT: 18.4µM*; HT1080NT lethal: -18.6%

Results for Cc1cccc(C(=O)Nc2ccc(C(=O)c3ccncc3)cc2)c1 ?
IL1B secr inh: 17.3; HT1080 IDH1KD tx: 4.2%; DT40 TDP1 CPT: inconclusive; TDP1 cell noCPT: 14.6µM*; HT1080NT lethal: 4.7%

How did COc1ccc(S(=O)(=O)N2CCCCC2)cc1NC(=O)c1ccc2c(c1)OCO2 do in these assays?
IL1B secr inh: 0.0; HT1080 IDH1KD tx: -2.2%; DT40 TDP1 CPT: inconclusive; TDP1 cell noCPT: 14.6µM*; HT1080NT lethal: -4.0%

Results for CCc1nc2c(OCCC3CCCCC3)cccn2c1N(C)C(=O)c1ccc(OC)cc1 ?
IL1B secr inh: -56.5*; HT1080 IDH1KD tx: inconclusive; DT40 TDP1 CPT: inconclusive; TDP1 cell noCPT: 20.6µM*; HT1080NT lethal: inconclusive

What do the screens show for `O=C1CCC(C(=O)OCC(=O)c2ccccc2)N1` (centres undefined)?
IL1B secr inh: 16.6; HT1080 IDH1KD tx: 17.3%; DT40 TDP1 CPT: inconclusive; TDP1 cell noCPT: -24.2%; HT1080NT lethal: 17.5%

How did CCCCC[C@@H](C)N1C[C@@H](COCc2ccccc2)Oc2cc(N3CC[C@@H](N(C)C)C3)ccc2S1(=O)=O do in these assays?
IL1B secr inh: -89.0*; HT1080 IDH1KD tx: 18.4µM*; DT40 TDP1 CPT: 20.6µM*; TDP1 cell noCPT: 23.1µM*; HT1080NT lethal: 20.6µM*

What do the screens show for `COc1ccc(NC(=O)c2ccc3c(=O)n(Cc4ccco4)c(=S)[nH]c3c2)c(OC)c1`?
IL1B secr inh: 20.7; HT1080 IDH1KD tx: -4.6%; DT40 TDP1 CPT: inconclusive; TDP1 cell noCPT: 12.6µM*; HT1080NT lethal: -0.3%

Results for Cc1ccc(S(=O)(=O)N(C)C)cc1NC(=O)C(C)OC(=O)/C=C/c1cccs1 (centres undefined) ?
IL1B secr inh: 12.8; HT1080 IDH1KD tx: 5.4%; DT40 TDP1 CPT: -30.0%; TDP1 cell noCPT: -19.7%; HT1080NT lethal: 7.3%

Results for CCOC(=O)c1cc(C#N)c(SC(C)C(=O)NC2CCCCC2)nc1C (centres undefined) ?
IL1B secr inh: 13.4; HT1080 IDH1KD tx: 0.4%; DT40 TDP1 CPT: -24.0%; TDP1 cell noCPT: -29.5%; HT1080NT lethal: 7.8%

What do the screens show for `COc1ccc(OC)c(/C=N/NC(=O)CCc2c(C)n[nH]c2C)c1`?
IL1B secr inh: -8.5; HT1080 IDH1KD tx: 8.0%; DT40 TDP1 CPT: -13.3%; TDP1 cell noCPT: -27.0%; HT1080NT lethal: 6.9%

Results for O=C1/C(=C/c2ccccc2)CCc2ccc(Cl)nc21 ?
IL1B secr inh: -105.3*; HT1080 IDH1KD tx: 18.4µM*; DT40 TDP1 CPT: 2.59µM*; TDP1 cell noCPT: 4.61µM*; HT1080NT lethal: inconclusive

How did O=C(CSc1nnc2c(n1)[nH]c1ccccc12)Nc1cccc(S(=O)(=O)N2CCOCC2)c1 do in these assays?
IL1B secr inh: 0.0; HT1080 IDH1KD tx: -5.9%; DT40 TDP1 CPT: 14.6µM*; TDP1 cell noCPT: inconclusive; HT1080NT lethal: -3.5%
